From PubChem BioAssay AID463213 (Sanford-Burnham Center for Chemical Genomics, 2010)
Screen size: about 7,400 compounds; about 4,100 (55%) were called active. So high a share suggests a set chosen from earlier hits. A selection follows. Values without a mark were called inactive.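 The calls were made as follows: active = inhibition of yeast growth at or above a set limit in either of two repeat tests at 20 µM; inactive = the rest.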

experiment: tim10-1 ts yeast growth inhibition, retested – single concentration, luminescence, S. cerevisiae, confirmation (AID 463213);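 also: tim10-1 mutant grown at permissive 25 °C to find synthetic lethal compounds; 0% = DMSO yeast wells and 100% = medium wells without yeast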; details: S. cerevisiae tim10-1 ts strain growth, BacTiter-Glo, 24 h; at 20 µM; hits give high values

| Compound | inhibition |
| --- | --- |
| CC1CCc2sc3nc(N4CCN(CCO)CC4)n4ncnc4c3c2C1 (configuration not stated) | 27.2% |
| COc1ccc(NC(C)=O)cc1NC(=O)CN1CCN(C2c3ccccc3-c3ccccc32)CC1 | 15.5% |
| N#CC1(C#N)C(C(=O)C23CC4CC(CC(C4)C2)C3)C12CCOCC2 (configuration not stated) | 41.9% (active) |
| O=C(Nc1cccc(Cl)c1)c1cncn1-c1ccc(F)cc1 | 33% (active) |
| CC(=O)Cc1nsc(NC(=O)c2csc3c2CCCC3)n1 | 29.6% |
| C[C@@H](NC(=O)OC(C)(C)C)c1nnc(S(=O)(=O)Cc2ccccc2)o1 | 48.3% (active) |
| Cc1nn(Cc2ccc(Cl)c(Cl)c2)c(C)c1NC(=O)c1cc(C2CC2)on1 | 51.2% (active) |
| COc1cccc(-c2cc3nc4c(c(N5CCC6(CC5)OCCO6)n3n2)CCCC4)c1 | -1.05% |
| Oc1c(C(c2ccccn2)N2CCOCC2)ccc2cccnc12 (configuration not stated) | 16.2% |
| Cc1[nH]n(-c2ccc([N+](=O)[O-])cc2)c(=O)c1C=NCCN1CCN(C(=O)c2ccccc2F)CC1 | 40.4% (active) |
| COc1ccc2c(c1)C(NS(=O)(=O)OCC(Cl)(Cl)Cl)CCC2 (configuration not stated) | 27.9% (active) |
| O=C1CSC(=S)N1c1ccc(Cl)c(Cl)c1 | 34.4% (active) |
| O=C1NC(Nc2nc3ccccc3s2)(C(F)(F)F)C(=O)N1C1CCCCC1 (configuration not stated) | 35.5% (active) |
| COc1ccc(/C(C)=N/NC(=O)c2ccc3nc[nH]c3c2)cc1 | -11.2% |
| COc1ccc(/C(N)=N/OC(=O)Cc2ccccc2)cc1 | 15.5% |
| S=C(NCCCc1ccccc1)Nc1ccc(Br)cc1 | 36.3% (active) |
| Cc1ccc(C(=O)/C=C/c2c(C)nn(-c3ccccc3)c2Cl)cc1 | 38% (active) |
| COc1ccc(NC(=S)N2N=CCC2c2ccccc2)cc1 (configuration not stated) | 16.2% |
| COc1ccccc1-n1ccnc(SCC(=O)NC2CCCCC2)c1=O | 11.8% |
| C/C(=N\NC(=O)CNc1cccc2ccccc12)c1ccc(Br)s1 | 26.1% |
| Fc1ccccc1/C=C1\CCCC2=C1Nc1ncnn1C2c1ccccc1F (configuration not stated) | 30.5% (active) |
| Cc1ccoc1C(=O)Nc1cccc(Oc2ccccc2)c1 | 43.2% (active) |
| C/C(=N\Nc1nc(Nc2ccccc2)nc(N2CCOCC2)n1)c1cccs1 | 24.8% |
| CCOC(=O)Cc1csc(SCC(=O)NC(C)C23CC4CC(CC(C4)C2)C3)n1 (configuration not stated) | 40.4% (active) |
| COc1ccc(C(=O)COC(=O)c2ccc([N+](=O)[O-])s2)cc1OC | 50.6% (active) |
| CCOC(=O)c1ccc(NC(=O)c2nc[nH]c2C(=O)NCc2ccccc2)cc1 | 41.4% (active) |
| CC(C)c1cc(C(N)=O)c(NC(=O)c2cccc(COc3ccc(Br)cc3)c2)s1 | 26.9% |
